# Screening results deposited in PubChem BioAssay by National Center for Advancing Translational Sciences (NCATS).
# Sampled rows, rich in hits. Any-hit rate of the full collection: about 3.9%.
# PLK1 PBD block: blocks phosphopeptide binding to human PLK1 polo-box domain. P53350. Plk1 PBD binding of FITC phosphopeptide, fluorescence polarization. Potency, µM, inactives show max response, negative = inhibition, actives largely listed as inhibitors. 2.8% of 360,000 active. AID 720504; further: series mostly up to about 57 µM; on the % scale 0 is the no-effect control and ±100 the full control effect; nearly all actives have a fitted effect of over 65% in size
# Tb PFK inh: blocks T. brucei phosphofructokinase | 0.17% of 330,000 active | O15648 | T. brucei PFK, ADP-Glo luminescence | Potency, µM (titrated, usually from 57.5 µM), without a hit: at the highest dose activity, negative = inhibition, most hits filed as inhibitors;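 further: 0% = uninhibited 1x PFK enzyme wells and -100% = no-enzyme wells; nearly all actives have a fitted effect of over 60% in size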
#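 Compounds were pin-transferred as a titration series up to 57 uM into substrate buffer (0.5 mM F6P, 0.1 mM ATP, pH 8.0), then 1.25 nM PFK was added and reactions ran 45 min before ADP-Glo detection.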
# VDR inhibitor: blocks the human vitamin D receptor; 0.93% of 400,000 active; VDR-SRC2-3 peptide fluorescence polarization, 2 h; Potency, µM, for inactives: max response, negative = inhibition, actives largely listed as inhibitors; P11473; further: on the % scale 0 is the no-effect control and ±100 the full control effect
# Target sequence (P11473 whole entry, looked up): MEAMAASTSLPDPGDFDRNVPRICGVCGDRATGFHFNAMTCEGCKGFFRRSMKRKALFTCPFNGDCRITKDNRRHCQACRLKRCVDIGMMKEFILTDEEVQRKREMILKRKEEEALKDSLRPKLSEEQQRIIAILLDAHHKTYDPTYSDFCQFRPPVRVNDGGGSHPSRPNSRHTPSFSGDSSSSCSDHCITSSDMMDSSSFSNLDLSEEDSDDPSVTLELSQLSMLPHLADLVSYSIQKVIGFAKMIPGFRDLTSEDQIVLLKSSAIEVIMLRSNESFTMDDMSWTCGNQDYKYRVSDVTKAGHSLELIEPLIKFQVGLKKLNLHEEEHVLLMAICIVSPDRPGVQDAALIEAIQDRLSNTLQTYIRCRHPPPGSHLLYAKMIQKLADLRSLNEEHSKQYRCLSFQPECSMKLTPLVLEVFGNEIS
#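 Fluorescence polarization assay measuring small-molecule disruption of VDR binding to the coregulator peptide SRC2-3. Compounds were pin-transferred (23 nl) into the reagent mix and incubated 2 h at room temperature before reading.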
# BRCA1 expr up: increases BRCA1 expression; MCF7-BRCA1-FFLuc reporter, luminescence, 48 h; response scale: scaled: vehicle 0%, 10 µM genistein 100%; Potency, µM (top dose mostly 46.1 µM), inactives show at the top dose activation, most hits filed as activators; 1.1% of 380,000 active; further: nearly all actives have a fitted effect of over 80% in size
#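 48 h compound treatment of MCF7-BRCA1-FFLuc cells (phenol-red free MEM, 37 °C), then 15 min with luciferase substrate and luminescence imaging.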
# The depositor's hits bear a star; ? = inconclusive; . = no result shown. The call rests on the fitted dose curve; in most records, active means well fitted curve in the direction sought with a large enough effect; inconclusive means small, poorly fitted or top-dose-only effect, or another doubt; inactive means no such curve, though single readings can be large; an effect the other way counts as inactive or inconclusive. Potency means the concentration at half of the fitted maximal effect.
SMILES,PLK1 PBD block,Tb PFK inh,VDR inhibitor,BRCA1 expr up
CCOC(=O)C1=C(N)OC2=C(C(=O)CC(C)(C)C2)C1c1ccoc1 (centres undefined),21µM*,11%,-1%,5%
COc1ccccc1CNc1nc(Nc2ccccc2-n2cccn2)c2sccc2n1,5%,.,.,-54%
O=C(Nc1ccc(S(=O)(=O)Nc2ncccn2)cc1)c1ccc(F)c(S(=O)(=O)N2CCOCC2)c1,30µM*,3%,-29%,-16%
CC(C)(C)C(=O)Nc1sc2c(c1C(=O)Nc1ccccn1)CCCC2,27µM*,0%,-25%,-26%
O=[N+]([O-])c1nn(-c2ccc3c(c2)OCCO3)n(O)c1=NCCC1=CCCCC1,-10%,3%,-8%,4.5µM*
CC(C)Sc1ccc(C(=O)Nc2ccc(F)cc2F)cn1,19µM*,0%,-4%,9%
O=C(CSc1ccc(Cl)cc1)N1CCOCC1,-11%,-4%,-10%,92%
COc1ccc(/C=C(/NC(=O)c2ccco2)C(=O)NCc2ccco2)cc1OC,5%,1%,6%,-32%
COc1ccc(-c2noc(CSc3nnc(CCc4ccccc4)n3-c3ccccc3)n2)cc1OC,-2%,-8%,9%,-50%
Cn1cc(Br)c(C(=O)n2cc(Br)cn2)n1,17µM*,1%,?,0%
Nc1ccc2nc(-c3ccccc3)[nH]c2c1,0%,-4%,-13%,97%
COc1ccc2[nH]c3c(=O)n(CCCC(=O)NC4CCC(C)CC4)c(=S)[nH]c3c2c1 (centres undefined),-3%,0%,15%,-13%
O=C(O)/C=C/c1cn(Cc2ccccc2Cl)nc1-c1ccccc1,27µM*,3%,?,22%
COc1ccc(Nc2nc(CC(C)=O)ns2)cc1,-7%,0%,15%,10µM*
CSc1ccc(CNC(=O)C2(C)CCCN(C(C)=O)C2)cc1 (centres undefined),8%,.,.,0%
COc1cccc(C=NN2CCCCCC2)c1OC,-5%,.,2%,11µM*
O=C1N(O)C2(C=CCCC2)/C(=N\O)C12CCCCC2 (centres undefined),30µM*,0%,-13%,0%
Cc1ccc(Cc2ccccc2C(=O)O)cc1,-8%,.,-8%,-23%
Nc1c(-c2nc(-c3cccs3)no2)nnn1-c1cccc(Cl)c1,.,.,2%,.
N#Cc1c(C(F)(F)F)cc(-c2cccs2)nc1SCC(=O)Nc1ccc(Cl)cc1,.,.,-25%,.
NS(=O)(=O)c1ccc(N=C2C(=O)Nc3ccccc32)cc1,2%,0%,10%,3%
CC(=O)N1CCCc2ccc(NC(=O)c3ccc(C(F)(F)F)cc3)cc21,.,.,9%,.
CCc1ccccc1OCCOc1ccc(C)cc1OC,3µM*,3%,-19%,4%
CN(C)c1ccc(/C=N/NC(=O)c2ccc(Cl)cc2)cc1,0%,-6%,-3%,-1%
O=C1C=C(O)c2cccc(O)c2C1=O,-18%,4%,-14%,-5%
SMILES,PLK1 PBD block,Tb PFK inh,VDR inhibitor,BRCA1 expr up
COC(=O)Cn1c(=O)cnc2ccccc21,-3%,-2%,5%,-29%
C/C(=C\C(=O)c1ccccc1)Nc1ccc(Cl)c(Br)c1,27µM*,.,0%,19%
CC(=O)c1cccc(NC(=O)c2ccc3c(c2)CCCC3)c1,-6%,-7%,-16%,3.5µM*
Cc1c(N2C(=O)/C(=C\C3CC=CCC3)SC2=S)c(=O)n(-c2ccccc2)n1C (centres undefined),?,1%,50µM*,-10%
O=C(Nc1ccccc1F)C1CCCN(S(=O)(=O)c2ccccc2)C1 (centres undefined),3.4µM*,-2%,?,0%
CCn1c(C)cc(/C=C2/SC(=O)N(C(C)C(=O)OC)C2=O)c1C (centres undefined),-4%,-1%,0%,4.5µM*
C/C(CC1CC(COCC(C)C)OC1=O)=N\Nc1nc(-c2ccccc2)cs1 (centres undefined),21µM*,-7%,?,-50%
CC1(C)CC(=O)c2sc(NS(=O)(=O)Cc3ccccc3)nc2C1,24µM*,1%,?,14%
COC(=O)c1ccc(C(C2C(=O)CC(C)(C)CC2=O)C2C(=O)CC(C)(C)CC2=O)cc1,-9%,0%,?,1%
Cc1ccc(C(=O)c2ccc(C)cc2)cc1,4%,4%,21%,1%
COc1cccc(-c2nc3ccccc3c(=O)o2)c1,-3%,4%,-21%,40%
CCOC(=O)C(C)On1c(-c2cccc(Cl)c2)nc2ccc([N+](=O)[O-])cc21 (centres undefined),-8%,-5%,1%,38%
CO/N=C/C(=N\Nc1ccc(OC)cc1)C(=O)c1ccc(F)cc1,24µM*,1%,1%,-13%
COC(=O)Nc1nnc(-c2ccncc2)s1,27µM*,4%,-26%,5%
O=C(Nc1ccc2oc(=O)ccc2c1)c1cc2ccccc2o1,-2%,0%,14%,2.5µM*
COC(=O)c1ccc(OCC(O)Cn2nnc3ccccc32)cc1 (centres undefined),-8%,4%,-6%,11µM*
CCOc1ccc(NC(=O)CSC2=Nc3ccccc3C3=NC(CC(=O)NCc4cccs4)C(=O)N23)cc1 (centres undefined),.,.,-5%,.
CC(=O)Nc1sc2c(c1C#N)CCCC2,-7%,.,1%,0%
C/C(=C\c1ccccc1)C(=O)Nc1ccc(Cl)cn1,-4%,1%,-8%,7.9µM*
Cc1ccc(-n2ncc3c(N(C)Cc4ccccc4)ncnc32)cc1,.,.,7%,.
O=C(Cc1ccc(O)cc1)NC1CCCCCC1,-10%,-18%,-3%,3.5µM*
Cc1nc2ccc(S(=O)(=O)NCC(=O)Nc3ccc(F)cc3F)cc2s1,.,.,1%,.
COc1cc(C)c2c(c1C=O)Oc1c(c(C)c(O)c3c1C(O)OC3=O)OC2=O (centres undefined),-24%,-29%,45µM*,-21%
O=C(Nc1nnc(CSCc2ccc(F)cc2)s1)c1cccc([N+](=O)[O-])c1,-15%,-1%,-1%,-38%
O=C1C(=O)c2ccccc2C(O)=C1c1ccccc1F,-7%,5%,1%,-15%
SMILES,PLK1 PBD block,Tb PFK inh,VDR inhibitor,BRCA1 expr up
N#Cc1c(-c2ccco2)c2c([nH]c1=S)CCCC2,12µM*,?,-10%,-8%
CCCS(=O)(=O)NC(=O)C1(C)CCCN(C(=O)c2ccc(OC)cc2)C1 (centres undefined),-6%,.,.,0%
CC1CCc2c(sc(NC(=O)c3nc4ncccn4n3)c2C#N)C1 (centres undefined),4.7µM*,?,?,113%
CCOC(=O)c1c(-c2ccccc2)csc1NC(=O)c1nc(SCC)ncc1Cl,.,.,18%,.
Cc1oc(-c2ccc(F)cc2)nc1CN(Cc1ccccn1)CC1CCCO1 (centres undefined),30µM*,0%,?,18%
CCOC1=C2CN(S(=O)(=O)c3ccc(C)cc3)C(c3cccc(Cl)c3)CC2NC(c2ccccc2)C1 (centres undefined),3%,.,.,.
O=c1c2cccnc2n(Cc2ccccc2F)c(=O)n1Cc1ccc(F)cc1,.,.,10%,0%
